GLP1R ag: qHTS of GLP-1 Receptor Agonists; Glucagon-like peptide 1 receptor (Homo sapiens), P43220; HEK293 GLP-1R CRE-luciferase, luminescence, 4-6 h; cells express a hypersensitive GLP-1R form; Potency, µM (highest dose often 45.6 µM), without a hit: at the highest dose activation, hits mostly activators; 0.007% of 380,000 active; note: potency is the fitted concentration of half-maximal effect; % of control where 0% means no effect
Target sequence (P43220 whole entry, looked up): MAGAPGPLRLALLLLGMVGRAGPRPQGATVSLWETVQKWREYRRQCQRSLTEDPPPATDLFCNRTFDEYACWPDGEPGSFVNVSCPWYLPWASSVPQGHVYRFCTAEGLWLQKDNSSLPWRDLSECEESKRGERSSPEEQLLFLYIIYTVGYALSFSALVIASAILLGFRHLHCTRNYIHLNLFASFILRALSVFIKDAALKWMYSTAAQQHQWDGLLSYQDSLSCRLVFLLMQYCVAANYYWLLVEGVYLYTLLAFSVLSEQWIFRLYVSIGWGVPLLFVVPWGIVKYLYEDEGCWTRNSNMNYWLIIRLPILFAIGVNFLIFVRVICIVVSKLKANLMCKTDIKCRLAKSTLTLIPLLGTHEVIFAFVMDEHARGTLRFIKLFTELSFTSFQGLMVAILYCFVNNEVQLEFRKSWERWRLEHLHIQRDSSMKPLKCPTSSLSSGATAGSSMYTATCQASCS
GLP-1R inv ag: qHTS of GLP-1 Receptor Inverse Agonists (Inhibition Mode); Glucagon-like peptide 1 receptor (Homo sapiens), P43220; HEK293 GLP-1R CRE-luciferase, luminescence, 24 h; GLP-1R form is constitutively active; Potency, µM (highest dose often 38.3 µM), inactives show at the top dose activity change, negative = inhibition, usual class: inhibitors; 1.6% of 410,000 active; AID 624417, 2012; note: potency is the fitted concentration of half-maximal effect; % is set by controls: 0 for no effect and ±100 for the full control effect; nearly all actives have a fitted effect of over 55% in size
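HEK293 cells stably co-expressing a cAMP-responsive luciferase reporter and constitutively active GLP-1R were seeded, incubated 12 h, then exposed to compounds for 24 h at 37 C. Luminescence was read 12 min after detection reagent; inverse agonists lower signal.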
D3 ag: qHTS of D3 Dopamine Receptor Agonist: qHTS; D(3) dopamine receptor (Homo sapiens), P35462; D3R DiscoveRx beta-arrestin cells, luminescence, 90 min; max activation, %; 0.58% of 410,000 active; AID 652048, 2013; in the data active = max activation above about 30%; note: 0% is about no effect
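Agonist mode: compounds and dopamine controls were applied to plated cells for 90 min at 37 degrees C after an overnight attachment at 1500 cells/well. Luminescent read-out followed 30 - 60 minutes at room temperature with DiscoveRx detection reagent.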
D3 antag: qHTS of D3 Dopamine Receptor Antagonist: qHTS. D(3) dopamine receptor (Homo sapiens), P35462. D3R cells, DiscoveRx beta-arrestin luminescence, antagonist mode; hits give low values. max response, negative = inhibition, %. 2.5% of 360,000 active. AID 652054, 2013; in the data active = max response below about -50%; inconclusive = no clear call, values can overlap the other calls; note: % is set by controls: 0 for no effect and ±100 for the full control effect
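Cells plated overnight at 1500 cells/well, then exposed to library compounds with dopamine controls for 90 minutes at 37 degrees C. DiscoveRx reagent added for 30–60 minutes at room temperature; luminescence read, quantitative HTS format.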
An asterisk follows results filed as active; ? = inconclusive; nt = no result given. A selection: hits, their analogues and other compounds. The true share with any hit is near 4.3%. Unless noted, calls come from the whole dose curve; as a rule, active = well fitted curve in the direction sought with a large enough effect; inconclusive = small, poorly fitted or top-dose-only effect, or another doubt; inactive = no such curve, though single readings can be large; an effect the other way counts as inactive or inconclusive.

SMILES	GLP1R ag	GLP-1R inv ag	D3 ag	D3 antag
O=C(Nc1ccc2c(c1)OCO2)c1cc(C2CCCCN2C(=O)c2ccc3c(c2)CCO3)on1 (centres undefined)	-2%	10µM*	-1	-12
O=C(CN1C(=O)c2ccccc2S1(=O)=O)c1ccc(F)cc1	-7%	2.2µM*	-11	-5
COc1ccc(Nc2nc(NCc3ccco3)nc(N/N=C/c3ccccc3)n2)cc1	13%	?	-6	-51*
CCOC(=O)c1c(NC(=O)C2COc3ccccc3O2)sc2c1CC(C)(C)NC2(C)C (centres undefined)	5%	3.2µM*	1	0
Cc1ccc(CNC(=O)C2CCN(c3ncnc4c3nc3n4CCCCC3)CC2)cc1	nt	3%	-9	nt
O=C1CSC(=S)N1Cc1cccnc1	-25%	2.8µM*	-5	0
COc1ccc(NC(=O)c2oc3ccccc3c2NC(=O)c2cc(=O)c3c(C)cc(C)cc3o2)cc1	nt	16%	4	nt
O=C(NC1CCN(Cc2ccccc2)CC1)c1cccc(S(=O)(=O)Nc2cc(C(F)(F)F)ccc2Cl)c1	-21%	-31%	-10	?
CN(C)CCCNC(=O)/C=C/c1ccc2c(c1)OCO2	-6%	2%	7	11
Cc1ccccc1N1C(=O)CC(Sc2nnc(-c3ccccc3)o2)C1=O (centres undefined)	-15%	?	-11	-79*
CCC(=O)OCC(=O)[C@@]1(OC(=O)CC)[C@@H](C)C[C@@H]2[C@H]3CCC4=CC(=O)C=C[C@]4(C)[C@@]3(F)[C@@H](O)C[C@@]21C	-5%	nt	nt	nt
CC1(C)CC(C(=O)Nc2ccccc2)C(=O)O1 (centres undefined)	-1%	2%	12	-6
CC1CCCN(c2ccc(C(=O)Nc3ccc4c(c3)OCO4)cc2[N+](=O)[O-])C1 (centres undefined)	11%	?	-8	17
O=C(Nc1cccc(Br)c1)N1CCN2CCCCC2C1 (centres undefined)	nt	2%	-10	nt
CCCCCOc1ccc(C2SC(=O)NC2=O)cc1OCC (centres undefined)	-2%	nt	8	nt
CCOC(=O)C1CCN(c2nc3ccccc3nc2C(C#N)C(=O)OCCOC)CC1 (centres undefined)	9%	-21%	10	6
COc1cccc(Nc2c(Nc3cccc(OC)c3)c(=O)c2=O)c1	-1%	-10%	-35	-68*
COc1ccc2[nH]c3c(=S)nc[nH]c3c2c1	22%	111%	2	-56*
CCC(=O)N1c2ccccc2CC1C(=O)NCc1ccc(OC(C)C)cc1 (centres undefined)	nt	-4%	26	nt
O=C(NCCc1ccccc1)C1CCN(c2ncnc3c2nc2n3CCCCC2)CC1	nt	-14%	-1	nt
Cc1cccc(CCNC(=O)C2CCN(c3nc4ccccc4nc3C(F)(F)F)CC2)c1	nt	8%	-2	nt
Fc1cccc(CN2CCN3CCCC3C2C2CCCCC2)c1 (centres undefined)	-14%	?	-26	?
COc1ccc(NC(=O)CCS(=O)(=O)c2ccccc2Cl)cc1S(=O)(=O)Nc1ccc(Cl)cc1	9%	6.3µM*	-17	0
CC(O)[C@H]1CC[C@H]2[C@@H]3CC[C@@H]4C[C@@H](O)CC[C@]4(C)[C@H]3CC[C@]12C (some centres undefined)	nt	nt	13	nt
O=C(NC1CC2CCC(C1)N2Cc1ccccc1)c1cccc(F)c1 (centres undefined)	1%	-7%	-4	-117*
SMILES	GLP1R ag	GLP-1R inv ag	D3 ag	D3 antag
O=C1CCCc2cc3c(cc21)CCCC3	10%	-25%	16	2
COc1ccc(/C=C2/CCCC(CN(C)C)C2=O)cc1 (centres undefined)	1%	?	-16	?
CCOc1ccc2nc(NC(=O)c3ccccc3)sc2c1	nt	?	4	nt
Cc1cccc(NC(=O)C(=O)NCC(c2cccnc2)N2CCOCC2)c1 (centres undefined)	nt	12%	-11	nt
NS(=O)(=O)c1ccc(N2CCN(CCOc3ccc(Cl)cc3)CC2)nc1	16%	?	36*	-12
CCn1ccc2cc(S(=O)(=O)N3CCC(C(=O)NCc4cccc(C)c4)CC3)ccc21	nt	-23%	-5	nt
O=S(=O)(c1ccc(OCC(O)CN2CCC(Cc3ccccc3)CC2)cc1)N1CCOCC1 (centres undefined)	3%	0%	-32	-59*
Cc1nc(N2CCN(c3ccccc3O)CC2)c2c(-c3ccccc3)csc2n1	15%	?	32*	115
Cc1ccc2nc(CN3CCN(C(=O)Nc4cccc(C)c4C)CC3)oc2c1	nt	-23%	3	nt
CCOC(=O)c1c(C)n(-c2ccc(C)cc2)c2ccc(O)c(CN(C)C)c12	8%	?	5	6
